Key:
Test in all cases: PBM binding z-score (relative to random genomic background probes); higher = stronger binding; sequences stand for … in GC…GCGATTGACAGCGTAGAATGAAGG
[1] = test system: FXR:RXRa (NR concentration 270 nM, RXRa partner concentration 90 nM)
How it was run: (§1)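 Random background probes are the reference for binding z-scores. These scores derive from regression-normalized fluorescence on custom Agilent 4×180K protein-binding microarrays incubated 1 h with ligand-free nuclear receptor dimers. Binding was detected with antibodies against each partner (one per run).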

[2] = test system: LXRa:RXRa (NR concentration 270 nM, RXRa partner concentration 90 nM)
How it was run: as §1

[3] = test system: LXRa homodimer (NR concentration 270 nM)
How it was run: as §1

[4] = test system: LXRb:RXRa (NR concentration 270 nM, RXRa partner concentration 90 nM)
How it was run: as §1

[5] = test system: LXRb homodimer (NR concentration 270 nM)
How it was run: as §1

[6] = test system: PPARa:RXRa (NR concentration 270 nM, RXRa partner concentration 90 nM)
How it was run: as §1

[7] = test system: PPARg:RXRa (NR concentration 180 nM, RXRa partner concentration 90 nM)
How it was run: as §1

[8] = test system: PPARg:RXRa 270nM:90nM, anti-RXR (NR concentration 270 nM, RXRa partner concentration 90 nM)
How it was run: as §1

[9] = test system: PPARg:RXRa 30nM:10nM, anti-RXR (NR concentration 30 nM, RXRa partner concentration 10 nM)
How it was run: as §1

[10] = test system: PPARg:RXRa 90nM:30nM, anti-RXR (NR concentration 90 nM, RXRa partner concentration 30 nM)
How it was run: as §1

ATATGTAGGTTAGCTGGGGTCATTGAGACTAGGC
PBM binding z-score [1]: 4.97
PBM binding z-score [2]: 5.62
PBM binding z-score [3]: 2.48
PBM binding z-score [4]: 4.62
PBM binding z-score [5]: 1.35
PBM binding z-score [6]: 5.24
PBM binding z-score [7]: 5.52
PBM binding z-score [8]: 5.03
PBM binding z-score [9]: 2.46
PBM binding z-score [10]: 4.26

AGAACGAGGGCACGCTTAGTTGATAGCAGAGTAG
PBM binding z-score [1]: 0.731
PBM binding z-score [2]: 0.538
PBM binding z-score [3]: -0.173
PBM binding z-score [4]: 0.495
PBM binding z-score [5]: -0.638
PBM binding z-score [6]: 2.26
PBM binding z-score [7]: 2.16
PBM binding z-score [8]: 1.86
PBM binding z-score [9]: 0.46
PBM binding z-score [10]: 1.5

TCATATAGGTAATACAGGAGAAAGTCGGCATCTA
PBM binding z-score [1]: 0.853
PBM binding z-score [2]: 1.01
PBM binding z-score [3]: 0.161
PBM binding z-score [4]: 0.676
PBM binding z-score [5]: 0.172
PBM binding z-score [6]: 1.07
PBM binding z-score [7]: 1.23
PBM binding z-score [8]: 2.37
PBM binding z-score [9]: 3.96
PBM binding z-score [10]: 2.81

ATCGAAACGTCGAAGGTGAGTATACCCACCCGAA
PBM binding z-score [1]: -0.17
PBM binding z-score [2]: -0.352
PBM binding z-score [3]: -0.345
PBM binding z-score [4]: -0.738
PBM binding z-score [5]: -0.334
PBM binding z-score [6]: -0.193
PBM binding z-score [7]: 0.676
PBM binding z-score [8]: -0.0479
PBM binding z-score [9]: 0.0501
PBM binding z-score [10]: -0.0142

CAAACTAGGTCATGGTCAAAGTCGGTTTGTGCCA
PBM binding z-score [1]: 3.73
PBM binding z-score [2]: 2.64
PBM binding z-score [3]: 0.245
PBM binding z-score [4]: 1.94
PBM binding z-score [5]: 0.0742
PBM binding z-score [6]: 4.74
PBM binding z-score [7]: 8.15
PBM binding z-score [8]: 6.86
PBM binding z-score [9]: 4.7
PBM binding z-score [10]: 6.63

ACTACTAGTTGACTTAGGGCAACCGATACGACGC
PBM binding z-score [1]: 0.249
PBM binding z-score [2]: 0.17
PBM binding z-score [3]: 0.195
PBM binding z-score [4]: 0.0613
PBM binding z-score [5]: 0.134
PBM binding z-score [6]: 0.123
PBM binding z-score [7]: 1.04
PBM binding z-score [8]: 0.267
PBM binding z-score [9]: 0.432
PBM binding z-score [10]: 0.312

CGTCCAAGGTCAACGGTCAGTGAAGAGATGACGG
PBM binding z-score [1]: 7.38
PBM binding z-score [2]: 5.09
PBM binding z-score [3]: 1.45
PBM binding z-score [4]: 4.23
PBM binding z-score [5]: 0.938
PBM binding z-score [6]: 6.03
PBM binding z-score [7]: 6.01
PBM binding z-score [8]: 5.78
PBM binding z-score [9]: 2.86
PBM binding z-score [10]: 4.85

CGAACTAGGTCATTGACAGGACACTGAATAGTAA
PBM binding z-score [1]: 4.3
PBM binding z-score [2]: 3
PBM binding z-score [3]: 0.64
PBM binding z-score [4]: 2.25
PBM binding z-score [5]: 0.377
PBM binding z-score [6]: 4.54
PBM binding z-score [7]: 7.31
PBM binding z-score [8]: 6.14
PBM binding z-score [9]: 3.7
PBM binding z-score [10]: 5.66

ACTATTAGTTGAGACGAGGCCAACCGATAGGTTG
PBM binding z-score [1]: 0.859
PBM binding z-score [2]: 0.188
PBM binding z-score [3]: 0.0694
PBM binding z-score [4]: -0.0266
PBM binding z-score [5]: 0.238
PBM binding z-score [6]: 0.13
PBM binding z-score [7]: 0.24
PBM binding z-score [8]: -0.0513
PBM binding z-score [9]: -0.341
PBM binding z-score [10]: -0.176

ATCCAAAGGTCGACGAGGTGAGTATACACCGTTT
PBM binding z-score [1]: 5.35
PBM binding z-score [2]: 3.7
PBM binding z-score [3]: 0.198
PBM binding z-score [4]: 3.13
PBM binding z-score [5]: 0.235
PBM binding z-score [6]: 4.5
PBM binding z-score [7]: 4.29
PBM binding z-score [8]: 4.16
PBM binding z-score [9]: 1.4
PBM binding z-score [10]: 3.03

AGAATGAGGGCAATGAGTTGATAGCACGGGTGGC
PBM binding z-score [1]: 0.728
PBM binding z-score [2]: 0.505
PBM binding z-score [3]: -0.515
PBM binding z-score [4]: -0.0914
PBM binding z-score [5]: -0.286
PBM binding z-score [6]: 1.91
PBM binding z-score [7]: 1.79
PBM binding z-score [8]: 1.42
PBM binding z-score [9]: 0.0297
PBM binding z-score [10]: 0.697

AGAATGAGGTTATACGTAGATCACGGAAGAAAGT
PBM binding z-score [1]: 2.18
PBM binding z-score [2]: 2.11
PBM binding z-score [3]: 0.266
PBM binding z-score [4]: 1.61
PBM binding z-score [5]: -0.128
PBM binding z-score [6]: 3.03
PBM binding z-score [7]: 1.91
PBM binding z-score [8]: 2.03
PBM binding z-score [9]: 0.729
PBM binding z-score [10]: 1.42

TCATATAGGTAAATGCTAGGTGAAAGTCCGATCT
PBM binding z-score [1]: 1.23
PBM binding z-score [2]: 1.02
PBM binding z-score [3]: 0.256
PBM binding z-score [4]: 0.834
PBM binding z-score [5]: -0.0467
PBM binding z-score [6]: 1.43
PBM binding z-score [7]: 1.09
PBM binding z-score [8]: 2.44
PBM binding z-score [9]: 3.65
PBM binding z-score [10]: 3.19

GATAAAGGGTCAAGGCCAGAGTACGCGTATTGAT
PBM binding z-score [1]: 7.29
PBM binding z-score [2]: 5.43
PBM binding z-score [3]: 0.637
PBM binding z-score [4]: 4.49
PBM binding z-score [5]: 0.548
PBM binding z-score [6]: 6.28
PBM binding z-score [7]: 6.56
PBM binding z-score [8]: 6.32
PBM binding z-score [9]: 3.17
PBM binding z-score [10]: 5.23

TGTCAAAGTTCAAAGGTATCGTAAGTATCCACAC
PBM binding z-score [1]: 6.52
PBM binding z-score [2]: 6.21
PBM binding z-score [3]: 4.75
PBM binding z-score [4]: 3.88
PBM binding z-score [5]: 1.73
PBM binding z-score [6]: 5.28
PBM binding z-score [7]: 7.79
PBM binding z-score [8]: 7.23
PBM binding z-score [9]: 4.93
PBM binding z-score [10]: 6.44

ACTAGCAGGCCCAGTTTGGGTCACTCAAACAAAG
PBM binding z-score [1]: -0.0555
PBM binding z-score [2]: -0.448
PBM binding z-score [3]: -0.417
PBM binding z-score [4]: 0.4
PBM binding z-score [5]: -0.861
PBM binding z-score [6]: 0.93
PBM binding z-score [7]: -0.337
PBM binding z-score [8]: 0.0503
PBM binding z-score [9]: -0.523
PBM binding z-score [10]: -0.144

GGAACGAGGGCACGTTGATAGCAGAGTTTGATGG
PBM binding z-score [1]: 0.419
PBM binding z-score [2]: 0.105
PBM binding z-score [3]: -0.441
PBM binding z-score [4]: 0.08
PBM binding z-score [5]: -0.424
PBM binding z-score [6]: 1.67
PBM binding z-score [7]: 1.7
PBM binding z-score [8]: 1.56
PBM binding z-score [9]: 0.331
PBM binding z-score [10]: 1.19

CGAACTAGGTCATTGACACGACAGTGAATAGTAA
PBM binding z-score [1]: 5.16
PBM binding z-score [2]: 3.65
PBM binding z-score [3]: 0.689
PBM binding z-score [4]: 2.48
PBM binding z-score [5]: 0.158
PBM binding z-score [6]: 4.67
PBM binding z-score [7]: 7.57
PBM binding z-score [8]: 6.21
PBM binding z-score [9]: 3.95
PBM binding z-score [10]: 5.54

TATACAGGGTCAAAGGCCAGAGCACGAATGTCGA
PBM binding z-score [1]: 6.57
PBM binding z-score [2]: 6.15
PBM binding z-score [3]: 1.83
PBM binding z-score [4]: 4.68
PBM binding z-score [5]: 2.53
PBM binding z-score [6]: 5.83
PBM binding z-score [7]: 7.89
PBM binding z-score [8]: 7.51
PBM binding z-score [9]: 5.16
PBM binding z-score [10]: 7.77

TCTGCTAGGTCAGTTGGACAGCTAACGAGCTGCC
PBM binding z-score [1]: 0.721
PBM binding z-score [2]: 0.508
PBM binding z-score [3]: -0.846
PBM binding z-score [4]: -0.0468
PBM binding z-score [5]: 0.424
PBM binding z-score [6]: 1.12
PBM binding z-score [7]: 0.413
PBM binding z-score [8]: 1.36
PBM binding z-score [9]: 1.23
PBM binding z-score [10]: 1.21

CCCCGGAGGACAACAGGAGGTCAGAGCTGCCAGA
PBM binding z-score [1]: 1.51
PBM binding z-score [2]: 2.55
PBM binding z-score [3]: 2.5
PBM binding z-score [4]: 1.75
PBM binding z-score [5]: -0.479
PBM binding z-score [6]: 2.24
PBM binding z-score [7]: 0.602
PBM binding z-score [8]: 0.469
PBM binding z-score [9]: -0.809
PBM binding z-score [10]: -0.262

ATATCAAGGTGATCGTGAGGTCGTTGATACTAAC
PBM binding z-score [1]: 1.97
PBM binding z-score [2]: 1.33
PBM binding z-score [3]: 0.367
PBM binding z-score [4]: 1.31
PBM binding z-score [5]: 0.595
PBM binding z-score [6]: 1.82
PBM binding z-score [7]: 0.923
PBM binding z-score [8]: 0.763
PBM binding z-score [9]: 0.0904
PBM binding z-score [10]: 0.846

AGAATGAGGTTATTATGATCAGGGAATTGCGGTC
PBM binding z-score [1]: 1.62
PBM binding z-score [2]: 1.46
PBM binding z-score [3]: 0.202
PBM binding z-score [4]: 1.16
PBM binding z-score [5]: 0.134
PBM binding z-score [6]: 2.71
PBM binding z-score [7]: 1.93
PBM binding z-score [8]: 1.96
PBM binding z-score [9]: 0.795
PBM binding z-score [10]: 1.48

ATACCAAGGTGAACGTGAGGTCGTTGATACTAAC
PBM binding z-score [1]: 3.12
PBM binding z-score [2]: 3.08
PBM binding z-score [3]: 1.29
PBM binding z-score [4]: 2.47
PBM binding z-score [5]: -0.133
PBM binding z-score [6]: 2.87
PBM binding z-score [7]: 2.13
PBM binding z-score [8]: 1.87
PBM binding z-score [9]: 0.56
PBM binding z-score [10]: 1.48

From the supplement of paper PMC6555819
